Measurements from PubChem BioAssay (NCI).
Compounds without any hit were thinned out: in the full panel of roughly 83,000, 20% have a hit.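 A percent growth of 40 corresponds to 60% growth inhibition; 0 means no net growth; -100 means all cells died. Active threshold: below 10.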 Values without a mark were called inactive. Active and inactive are the calls of the source.

Tests used:
Experiment in all cases: NCI-60 one-dose screen, 48 h (100 = growth as untreated, 0 = no growth, -100 = all killed)
Details in all cases: 10 µM unless noted
NCI-H226 lung = test system: NCI-H226 lung
NCI-H322M lung = test system: NCI-H322M lung
HOP-62 NSCLC = test system: HOP-62 NSCLC
NCI-H460 lung = test system: NCI-H460 lung
HOP-92 NSCLC = test system: HOP-92 NSCLC
NCI-H522 lung = test system: NCI-H522 lung
A549/ATCC NSCLC = test system: A549/ATCC NSCLC
786-0 renal = test system: 786-0 renal
COLO 205 colon = test system: COLO 205 colon

Compound: CCSc1nc(Cl)c(C#N)c(-c2ccc(F)cc2)n1
- growth (NCI-H226 lung): 94.3%
- growth (NCI-H322M lung): 92%
- growth (HOP-62 NSCLC): 106%
- growth (NCI-H460 lung): 103%
- growth (HOP-92 NSCLC): 99%
- growth (NCI-H522 lung): 92.8%
- growth (A549/ATCC NSCLC): 87.3%
- growth (786-0 renal): 98.9%
- growth (COLO 205 colon): 106%

Compound: C=C1C(=O)O[C@H]2[C@H]1CC/C(COC(=O)Nc1nc3ccccc3[nH]1)=C\CC[C@@]1(C)O[C@@H]21
- growth (NCI-H226 lung): 79.8%
- growth (NCI-H322M lung): 105%
- growth (HOP-62 NSCLC): 89.9%
- growth (NCI-H460 lung): 91.4%
- growth (HOP-92 NSCLC): 50.4%
- growth (NCI-H522 lung): -27.2% (active)
- growth (A549/ATCC NSCLC): 95.5%
- growth (786-0 renal): 80%
- growth (COLO 205 colon): 17.3%

Compound: O=C(CCCC(=O)Nc1ccc(-n2nnc3cc(Cl)c(Cl)cc32)cc1)Nc1ccc(-n2nnc3cc(Cl)c(Cl)cc32)cc1
- growth (NCI-H226 lung): 49.9%
- growth (NCI-H322M lung): 59.9%
- growth (HOP-62 NSCLC): 28%
- growth (NCI-H460 lung): 14.9%
- growth (HOP-92 NSCLC): 77.6%
- growth (NCI-H522 lung): 37.4%
- growth (A549/ATCC NSCLC): 34%
- growth (786-0 renal): 49.6%
- growth (COLO 205 colon): 72.2%

Compound: O=C(C[n+]1cccc2cc(Cl)ccc21)c1ccc2c(c1)CCCC2
- growth (NCI-H226 lung): 39%
- growth (NCI-H322M lung): 61.6%
- growth (NCI-H460 lung): 19.8%
- growth (HOP-92 NSCLC): 4.68% (active)
- growth (NCI-H522 lung): -3.94% (active)
- growth (A549/ATCC NSCLC): 34.5%
- growth (786-0 renal): 80.4%
- growth (COLO 205 colon): 2.8% (active)

Compound: N#C/C(=C/c1ccc(O)c([N+](=O)[O-])c1)c1nc(-c2ccc([N+](=O)[O-])cc2)cs1
- growth (NCI-H226 lung): 52%
- growth (NCI-H322M lung): 52.8%
- growth (HOP-62 NSCLC): 86.8%
- growth (NCI-H460 lung): 20.5%
- growth (HOP-92 NSCLC): -8.22% (active)
- growth (NCI-H522 lung): 11.2%
- growth (A549/ATCC NSCLC): 27.1%
- growth (786-0 renal): 51.9%
- growth (COLO 205 colon): 51.2%

Compound: CSc1nc(-c2cccs2)c2c(N)[nH]nc2n1
- growth (NCI-H226 lung): 104%
- growth (NCI-H322M lung): 92.8%
- growth (HOP-62 NSCLC): 87.9%
- growth (NCI-H460 lung): 113%
- growth (HOP-92 NSCLC): 110%
- growth (NCI-H522 lung): 83.3%
- growth (A549/ATCC NSCLC): 98.5%
- growth (786-0 renal): 91.4%
- growth (COLO 205 colon): 112%

Compound: COc1ccc2nc(-c3ccc(OC)c(OC)c3)cc(-c3nnc(SCC(=O)Nc4ccc(/C(C)=N\O)cc4)n3-c3ccccc3)c2c1
- growth (NCI-H226 lung): 74.6%
- growth (NCI-H322M lung): 84.5%
- growth (NCI-H460 lung): 89.6%
- growth (HOP-92 NSCLC): 61.6%
- growth (NCI-H522 lung): 42%
- growth (A549/ATCC NSCLC): 70.7%
- growth (786-0 renal): 88.5%
- growth (COLO 205 colon): 112%

Compound: CCOC(=O)c1c(C(F)(F)F)n([O-])c2ccc(Cl)cc2[n+]1=O
- growth (NCI-H226 lung): 3.03% (active)
- growth (NCI-H322M lung): 6.75% (active)
- growth (HOP-62 NSCLC): -65.6% (active)
- growth (NCI-H460 lung): -78.5% (active)
- growth (HOP-92 NSCLC): -78.2% (active)
- growth (NCI-H522 lung): -59.4% (active)
- growth (A549/ATCC NSCLC): -39.6% (active)
- growth (786-0 renal): -73.8% (active)
- growth (COLO 205 colon): -59.2% (active)

Compound: O=C1NC(c2ccc(F)cc2)N=C2C(c3ccccc3)=NOC12 (centres undefined)
- growth (NCI-H226 lung): 99.9%
- growth (NCI-H322M lung): 109%
- growth (HOP-62 NSCLC): 96.5%
- growth (HOP-92 NSCLC): 103%
- growth (NCI-H522 lung): 92.1%
- growth (A549/ATCC NSCLC): 90.7%
- growth (786-0 renal): 96.8%
- growth (COLO 205 colon): 116%

Compound: Cc1nccc2c3ccc(OCc4cn(-c5ccc(Br)cc5)nn4)cc3n(CC(C)C)c12
- growth (NCI-H226 lung): 58.1%
- growth (NCI-H322M lung): 90.6%
- growth (HOP-62 NSCLC): 65.8%
- growth (NCI-H460 lung): 44.3%
- growth (HOP-92 NSCLC): 16.4%
- growth (NCI-H522 lung): 26.5%
- growth (A549/ATCC NSCLC): 41.1%
- growth (786-0 renal): 28.5%
- growth (COLO 205 colon): 15.1%

Compound: c1ccc(-c2n(Cc3ccc4ccccc4n3)cc[n+]2Cc2ccc3ccccc3c2)cc1
- growth (NCI-H226 lung): 9.5% (active)
- growth (NCI-H322M lung): 23.6%
- growth (HOP-62 NSCLC): 16.5%
- growth (NCI-H460 lung): 6.08% (active)
- growth (HOP-92 NSCLC): -32.4% (active)
- growth (NCI-H522 lung): 2.04% (active)
- growth (A549/ATCC NSCLC): 45.3%
- growth (786-0 renal): 26.2%
- growth (COLO 205 colon): -77.5% (active)

Compound: CCOC(=O)c1c(C)nc2c(c1N)CC(=O)N2CCc1ccccc1
- growth (NCI-H226 lung): 42.1%
- growth (NCI-H322M lung): 59.3%
- growth (HOP-62 NSCLC): 5.73% (active)
- growth (NCI-H460 lung): 6.52% (active)
- growth (HOP-92 NSCLC): 25.3%
- growth (NCI-H522 lung): -6.01% (active)
- growth (A549/ATCC NSCLC): 23%
- growth (786-0 renal): 8.72% (active)
- growth (COLO 205 colon): 10.7%

Compound: COc1cc(C2CC(c3ccc(Nc4nc(NCCO)nc(NCCO)n4)cc3)=NN2c2cc(Cl)cc(Cl)c2)cc(OC)c1OC (centres undefined)
- growth (NCI-H226 lung): 106%
- growth (NCI-H322M lung): 11.9%
- growth (HOP-62 NSCLC): 14.4%
- growth (NCI-H460 lung): -24.5% (active)
- growth (HOP-92 NSCLC): 89.9%
- growth (NCI-H522 lung): 25.1%
- growth (A549/ATCC NSCLC): 0.449% (active)
- growth (786-0 renal): -17.5% (active)
- growth (COLO 205 colon): 35%
